PINK1 expr mod – A Quantitative High throughput Screen to Identify Chemical Modulators of PINK1 Expression. PINK1 immunofluorescence, high-content cytometry, 24 h. Potency, µM (highest dose often 76.6 µM), for inactives: at the highest dose activation (PINK1 increase), hits mostly activators. 410,000 compounds, 0.2% hits. AID 624263, 2012; active means well fitted activation curve with a large enough effect; inconclusive means small, poorly fitted or top-dose-only effect; cell line not stated here; further: % of control where 0% means no effect; nearly all actives have a fitted effect of over 65% in size
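Fluorescence from anti-PINK1 antibody, together with nuclear and cell stains, was scanned on a laser-scanning cytometer. Before staining, stable-line cells were incubated 24 hours with compounds at 5 concentrations; primary antibody 12 h at 10 degrees C.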
SW480 rereplic – A quantitative high throughput screen for small molecules that induce DNA re-replication in SW480 colon adenocarcinoma cells; Potency, µM (titrated, usually from 46.1 µM), without a hit: at the top dose re-replication activation, actives largely listed as activators; SW480 DNA re-replication, Hoechst DNA content imaging, 48 h; 340,000 compounds, 1.8% hits; further: % of control where 0% means no effect; nearly all actives have a fitted effect of over 55% in size
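DNA re-replication was detected as more nuclei of elevated Hoechst intensity after 48 hr exposure to compound (23 nL pinned per well of 250 cells).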
KB-V1 MDR tox – qHTS assay for MDR1-selective chemotherapeutics: Primary screen using the drug-selected MDR subline cells KB-V1 | KB-V1 MDR cells viability, CellTiter-Glo, 72 h | Potency, µM (titrated, usually from 46.1 µM), most hits filed as cytotoxic | 400,000 compounds, 3.4% hits | AID 1347076, 2019; further: on the % scale 0 is the no-effect control and ±100 the full control effect; nearly all actives have a fitted effect of over 60% in size
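qHTS viability screen in drug-selected KB-V1 MDR cells: 72 h compound treatment at 37 degrees C, ATP luminescence end point.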
KB-3-1 tox – qHTS assay for MDR1-selective chemotherapeutics: Primary screen using the parental adenocarcinoma cell KB-3-1; KB-3-1 viability, CellTiter-Glo ATP luminescence, 72 h; 400,000 compounds, 1.4% hits; Potency, µM (doses to about 46.1 µM), most hits filed as cytotoxic; further: on the % scale 0 is the no-effect control and ±100 the full control effect; nearly all actives have a fitted effect of over 60% in size
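KB-3-1 cells, DMEM (no phenol red) + 10% FBS; compound by pin transfer, 72 h, 37 °C. Readout: CellTiter-Glo luminescence after 10 min. Data normalized, curve-fitted.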
MCF10A rerep – A quantitative high throughput screen for small molecules that induce DNA re-replication in MCF 10a normal breast cells; MCF 10A DNA re-replication, Hoechst nuclear intensity, 48 h; Potency, µM (series often up to 46.1 µM), for the others: at the top dose activity, positive = re-replication, most hits filed as activators; 350,000 compounds, 2.9% hits; further: % of control where 0% means no effect; nearly all actives have a fitted effect of over 50% in size
12-LOX inh – Primary qHTS assay for inhibitors of human arachidonate 12S-lipoxygenase (ALOX12): Round 2 | Polyunsaturated fatty acid lipoxygenase ALOX12 (Homo sapiens), P18054 | purified 12hLO, xylenol orange hydroperoxide absorbance | Potency, µM (titrated, usually from 108 µM), without a hit: at the top dose activity change, negative = inhibition, usual class: inhibitors | 580,000 compounds, 1.1% hits | AID 1671190, 2021; further: on the % scale 0 is the no-effect control and ±100 the full control effect
Target sequence (P18054 whole entry, looked up): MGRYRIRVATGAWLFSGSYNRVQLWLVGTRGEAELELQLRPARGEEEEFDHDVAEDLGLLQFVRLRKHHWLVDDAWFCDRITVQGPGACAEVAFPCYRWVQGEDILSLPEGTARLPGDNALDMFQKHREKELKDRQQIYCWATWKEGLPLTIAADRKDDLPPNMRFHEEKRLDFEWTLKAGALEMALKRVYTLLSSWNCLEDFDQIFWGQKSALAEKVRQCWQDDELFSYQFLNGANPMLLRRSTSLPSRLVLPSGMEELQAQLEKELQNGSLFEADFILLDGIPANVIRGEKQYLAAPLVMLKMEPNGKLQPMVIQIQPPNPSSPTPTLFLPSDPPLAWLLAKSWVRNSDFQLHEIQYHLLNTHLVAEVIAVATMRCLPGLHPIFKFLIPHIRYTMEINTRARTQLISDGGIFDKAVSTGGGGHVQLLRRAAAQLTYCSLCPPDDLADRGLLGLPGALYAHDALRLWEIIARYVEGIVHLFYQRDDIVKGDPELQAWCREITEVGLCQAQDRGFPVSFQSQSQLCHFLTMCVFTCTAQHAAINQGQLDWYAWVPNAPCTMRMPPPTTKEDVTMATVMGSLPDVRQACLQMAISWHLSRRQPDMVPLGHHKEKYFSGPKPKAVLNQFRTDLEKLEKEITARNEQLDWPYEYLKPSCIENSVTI
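Purified human 12hLO (150 nM final) in 25 mM Hepes, 0.01% Triton X-100, pH 7.0 was preincubated 15 min at room temperature with compound. Then 40 uM arachidonic acid was added, 30 min. Hydroperoxide was read by Fe-XO absorbance ratio 573/405 nm.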
An asterisk follows results filed as active; i = inactive; ? = inconclusive; nt = no result shown; [ ] = remark or other dose. This is a sample that favours compounds with a hit; in the whole collection about 5.8% have one here. Unless noted, the call rests on the fitted dose curve; in most records, active means well fitted curve in the direction sought with a large enough effect; inconclusive means small, poorly fitted or top-dose-only effect, or another doubt; inactive means no such curve, though single readings can be large; an effect the other way counts as inactive or inconclusive. Potency means the concentration at half of the fitted maximal effect.

SMILES | PINK1 expr mod | SW480 rereplic | KB-V1 MDR tox | KB-3-1 tox | MCF10A rerep | 12-LOX inh
C/C(=N/NC(=O)CN(c1ccccc1)S(=O)(=O)c1ccccc1)c1ccccc1O | 1% | 16µM* | i | ? | -1% | 0%
CCOC(=O)C1(Cc2ccccc2C(F)(F)F)CCN(Cc2ccc(COC)o2)CC1 | 1% | 29% | ? | 18µM* | ? | -9%
O=C(NCCc1nc2ccccc2[nH]1)c1ccc(F)cc1 | 3%[38.3 µM] | 3% | 12µM* | ? | 1% | 16%
CC(C)CC1NC(=O)N(CC(=O)N2CCN(S(=O)(=O)c3ccc4ccccc4c3)CC2)C1=O (centres undefined) | 0% | -2% | i | i | -1% | -4%
Cc1cnc(NC(=O)c2csc3ccccc23)s1 | nt | nt | nt | nt | nt | 23%
COc1ccc(C(C)NC(=O)CCc2ncc(-c3ccccc3)o2)cc1F (centres undefined) | nt | nt | nt | nt | nt | -1%
N=c1c2c(ncn1CCCO)Oc1c(ccc3ccccc13)C2c1ccccc1 (centres undefined) | -1% | ? | 16µM* | ? | ? | ?
CC1(C)CC(=O)C(N=Nc2cc(C(F)(F)F)ccc2Cl)=C(O)C1 | 7% | -18% | i | i | 0.52µM* | -19%
NC(=O)C(=O)N/N=C/C1CCCCC1 | nt | nt | nt | nt | nt | -14%
CCCNS(=O)(=O)c1ccc(CCC(=O)NCc2ccco2)cc1 | 0% | -2% | i | i | -1% | ?
Nc1nc(=S)c2[nH]c(=S)[nH]c2[nH]1 | -2% | ? | ? | ? | ? | 7.9µM*
S=C(NCc1ccc(Cl)cc1)NC1CCCC1 | nt | nt | nt | nt | nt | 40µM*
Fc1ccccc1NC(=S)N1CCN(c2ccccn2)CC1 | 2% | 10% | 21µM* | i | ? | -14%
CCCCn1c(=N)n(CC(O)COc2cccc(C)c2)c2ccccc21 (centres undefined) | 0%[38.3 µM] | ? | 21µM* | 21µM* | 21% | -13%
C[S+](=O)([O-])N1CC2(CCCN2Cc2ccccn2)Cc2ccccc21 (centres undefined) | nt | nt | nt | nt | nt | -19%[6.33 µM]
COc1ccc(C(=O)N2CCC3(CC2)NC(=O)N(c2ccccc2Cl)N3)cc1 | nt | nt | nt | nt | nt | 2.2µM*
CC(C)CC[n+]1ccn(-c2nc3ccccc3nc2[N-]S(=O)(=O)c2ccc(Cl)cc2)c1 | 3% | ? | i | i | 23µM* | 147%
COCCn1c(Br)nc2c1c(=O)n(C)c(=O)n2C | -1% | 1% | i | i | -3% | 1%
CCOc1ccccc1C(=O)N(C)Cc1cc2cc(OC)ccc2[nH]c1=O | 1% | -9% | i | i | -3% | 10%
Cc1cc(C)c(C)c(OCCOCCN2CCN(C)CC2)c1 | -1% | 0% | i | i | 21µM* | -15%
CCOC(=O)c1ccc(NC(=O)C(=O)NCc2ccccn2)cc1 | -1% | -62% | i | i | -1% | 1%
CCOc1ccc(S(=O)(=O)N2c3ccccc3CC2C)cc1 (centres undefined) | ? | 1.6µM* | 1.5µM* | 1.2µM* | ? | -14%
COc1ccc(C(=O)N2CCc3ccc(C(=O)NCc4ccc(C)o4)cc32)cc1 | nt | nt | nt | nt | nt | 24%
Cc1ccc2nc(NCCO)nc(-c3ccccc3)c2c1 | 1% | ? | 12µM* | i | ? | -2%
Cc1ccc(C(OCC(O)CNC(CO)C(O)c2ccc([N+](=O)[O-])cc2)c2ccccc2)cc1 (centres undefined) | -2% | ? | 16µM* | i | ? | ?
SMILES | PINK1 expr mod | SW480 rereplic | KB-V1 MDR tox | KB-3-1 tox | MCF10A rerep | 12-LOX inh
O=C(N/N=C/c1ccc[nH]1)c1ccccc1[N+](=O)[O-] | 2% | -5% | i | i | 2% | 0%
CC(C)CC(=O)NCCc1ccsc1 | nt | nt | nt | nt | nt | 15%
CCOc1ccccc1-c1nc2c([nH]1)c(=O)n(C)c(=O)n2C | -1% | 19% | 10µM* | ? | 2% | -1%
CCCCOC(=O)COc1ccc2c(C)c(CCC)c(=O)oc2c1 | nt | nt | nt | nt | nt | 15%
Cc1cc(Cl)ccc1OCC(=O)NCCOc1nc(N2CCCCC2)nc(N2CCOCC2)n1 | 5% | -4% | 4.1µM* | i | 3% | 1%
CN1CCOC(CNCc2ccc3ccccc3c2)C1 (centres undefined) | nt | nt | nt | nt | nt | 18%
CCNC(=O)OCC(CC)NC(=O)OCC(C)C (centres undefined) | 4% | -8% | i | i | 1% | 6%
CCOC(=O)/C=C/C(=O)Nc1cccc([N+](=O)[O-])c1 | -2% | nt | i | ? | 3.7µM* | nt
COc1ccc(-c2cc3nc4c(c(=O)n3[nH]2)CN(C(=O)CCCc2nc3ccccc3s2)CC4)cc1 | nt | nt | nt | nt | nt | 3%
COC(=O)[C@]12CCCCC=C1N(Cc1ccc3c(c1)OCO3)C(=O)[C@H](CC(=O)NCc1ccccc1)C2 | nt | nt | ? | i | nt | -36%
O=C(/C=C/c1cccnc1)/C=C/c1cccnc1 | -1% | ? | i | 2.6µM* | ? | 3%
Cc1ccc2[nH]c(C(=O)NCc3cccs3)cc2c1 | nt | nt | nt | nt | nt | -1%
CCN(Cc1ccccc1)C(=O)Cn1c(C(C)O)nc2ccccc21 (centres undefined) | 3% | -32% | i | i | 0.73µM* | 0%
CCOc1ccc(CSC2=NCCN2)cc1[N+](=O)[O-] | 0% | ? | ? | ? | ? | -4%
CCCN(CC(=O)Nc1ccc(Cl)cc1Cl)C(=O)/C=C/c1cc(OC)ccc1OC | 0% | nt | ? | i | 11% | -9%
COc1cc2nc(/C=C/c3cc(OC)c(OC)c(OC)c3)sc2cc1SC | 3% | ? | 10µM* | 23µM* | ? | -30%
CCOC(=O)C1CCN(Cc2ccc(O)c3ncccc23)CC1 | 25µM* | 0.92µM* | 16µM* | 23µM* | 4.1µM* | ?
O=C(O)c1ccc2c(=O)n3c(nc2c1)/C(=C/c1cccc(O)c1)CC3 | 1% | -10% | i | i | 1% | 7.9µM*
CCn1c(SCC(=O)Nc2oc(-c3ccccc3)c(-c3ccccc3)c2C#N)nnc1-c1ccco1 | -1% | 9% | ? | i | ? | 0%
O=C(CSc1n[nH]c(-c2cc(Br)ccc2O)n1)N1CCCCC1 | nt | nt | nt | nt | nt | 52%

Screening data from PubChem.
